This experiment concerns the target Estrogen receptor (Homo sapiens) (UniProt P03372). The experiment in a line: blockers of coactivator recruitment to ERα – biochemical, LOPAC library, TR-FRET, primary screen (AID 694).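 Note: receptor was agonist-bound with estradiol present during the assay.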 To be noted: TR-FRET ERalpha-coactivator peptide binding, stronger effect = higher value.

The source of these data is PubChem BioAssay AID694 (Emory University Molecular Libraries Screening Center, 2007).

Molecules are shown by their SMILES. The whole screen tested about 1,300 compounds, of which about 25 (2%) were called active. The sample holds actives, similar compounds and a random draw of the others, so the mix is not that of the screen. The rule behind the calls is not given here.

Estrogen receptor (Homo sapiens), sequence (P03372 whole entry, looked up): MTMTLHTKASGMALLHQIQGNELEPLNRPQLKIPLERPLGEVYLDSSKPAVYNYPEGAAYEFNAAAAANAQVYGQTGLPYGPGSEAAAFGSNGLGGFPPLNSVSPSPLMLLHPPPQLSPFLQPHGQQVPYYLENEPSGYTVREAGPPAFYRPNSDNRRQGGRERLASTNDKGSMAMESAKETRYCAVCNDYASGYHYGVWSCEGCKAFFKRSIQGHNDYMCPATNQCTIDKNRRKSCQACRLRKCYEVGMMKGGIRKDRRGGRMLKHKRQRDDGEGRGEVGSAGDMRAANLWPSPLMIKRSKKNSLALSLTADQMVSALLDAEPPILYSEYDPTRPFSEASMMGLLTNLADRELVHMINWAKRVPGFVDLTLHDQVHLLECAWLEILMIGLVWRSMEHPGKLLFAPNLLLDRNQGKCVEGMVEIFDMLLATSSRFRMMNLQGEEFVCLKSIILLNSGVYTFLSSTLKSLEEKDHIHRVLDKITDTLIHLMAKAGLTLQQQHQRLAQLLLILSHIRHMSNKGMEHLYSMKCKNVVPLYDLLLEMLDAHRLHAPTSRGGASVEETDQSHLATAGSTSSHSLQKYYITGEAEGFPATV

For `C[C@@H]1O[C@H](C[N+](C)(C)C)CS1`, the inhibition reads like this: (at 45 µM) -6.11% (inactive); (inhibition, at 15 µM) 5.81%.

Turning to `O=[N+]([O-])c1ccc(O[C@@H]2O[C@H](CO)[C@@H](O)[C@H](O)[C@H]2F)c([N+](=O)[O-])c1`, the inhibition reads like this: (at 45 µM) -0.11% (inactive); (inhibition, at 15 µM) 6.88%.

For `CN(N=O)c1ccc(O)c(O)c1`, the inhibition is 99.9% [fluorescence artefact?] (active) (at 45 µM) and 100% (inhibition, at 15 µM).

Consider `C=CCN1CCC2(C)c3cc(O)ccc3CC1C2C` (stereo not given), for which the inhibition is, setting by setting: (at 45 µM) -11.9% (inactive); (inhibition, at 15 µM) -3.04%.

On to `c1ccc2c(N3CCNCC3)cccc2c1`, for which the inhibition (at 45 µM) is -1.45% (inactive) and the inhibition (inhibition, at 15 µM) was 2.78%.

With `COC(=O)c1cc2c(cn1)[nH]c1ccccc12`, the inhibition (at 45 µM) was -2.45% (inactive) and the inhibition (inhibition, at 15 µM) is 2.65%.

Take `Clc1ccc(C(c2ccc(Cl)cc2)n2cc[n+](CC(OCc3ccc(Cl)cc3Cl)c3ccc(Cl)cc3Cl)c2)cc1` (stereo not given): the inhibition reads like this: (at 45 µM) 59.5% [fluorescence artefact?] (active); (inhibition, at 15 µM) 52.6%.

For `Cc1o[nH]c(=O)c1CC(N)C(=O)O` (stereo not given), the inhibition is, setting by setting: (at 45 µM) -4.5% (inactive); (inhibition, at 15 µM) -1.59%.

In the case of `N[C@@H](CCl)C(=O)O`, the inhibition reads like this: (at 45 µM) -9.05% (inactive); (inhibition, at 15 µM) -4.18%.

`CN(N=O)c1cc(O)ccc1O`: the inhibition by setting is: (at 45 µM) 98.6% [fluorescence artefact?] (active); (inhibition, at 15 µM) 95.4%.

In the case of `CN1C[C@@H](CS(=O)(=O)N(C)C)C[C@@H]2c3cccc4c3c(cn4C)C[C@H]21`, the inhibition (at 45 µM) was -2.14% (inactive) and the inhibition (inhibition, at 15 µM) stood at -2.21%.

With `CCCN(CCC)C1CCc2ccc(O)cc2C1` (stereo not given), the inhibition was -3.18% (inactive) (at 45 µM) and 3.52% (inhibition, at 15 µM).

Take `CCCN(CCC)CCc1ccc(O)c(O)c1`: the inhibition was -9.9% (inactive) (at 45 µM) and 5.4% (inhibition, at 15 µM).

Regarding `NC(Cc1cc(O)c(O)cc1O)C(=O)O` (stereo not given), the inhibition is, setting by setting: (at 45 µM) 100% [fluorescence artefact?] (active); (inhibition, at 15 µM) 100%.

Consider `Fc1ccc(C(OCCN2CCN(CCCc3ccccc3)CC2)c2ccc(F)cc2)cc1`, for which the inhibition is, setting by setting: (at 45 µM) -7.86% (inactive); (inhibition, at 15 µM) -2.51%.

Take `CCCN(CCC)[C@@H]1CCc2ccc(O)cc2C1`: the inhibition (at 45 µM) was -8.07% (inactive) and the inhibition (inhibition, at 15 µM) was 3.7%.

In the case of `CO[C@H]1CC=C2CCN3CCC4=C(CC(=O)OC4)[C@]23C1`, the inhibition (at 45 µM) was -3.26% (inactive) and the inhibition (inhibition, at 15 µM) was 3.57%.

Take `N[C@@H](Cn1cc(I)c(=O)[nH]c1=O)C(=O)O`: the inhibition by setting is: (at 45 µM) 0.52% (inactive); (inhibition, at 15 µM) 3.65%.

As for `CC[C@@H](CO)NC(=O)[C@@H]1C=C2c3cccc4[nH]cc(c34)C[C@H]2N(C)C1`, the inhibition is 6.08% (inactive) (at 45 µM) and 0.61% (inhibition, at 15 µM).

`O=C(O)[C@@H]1CCN1`: the inhibition was -15.6% (inactive) (at 45 µM) and -3.72% (inhibition, at 15 µM).
